# Key:
# Experiment in all cases: DAPPL (digital affinity profiling via proximity ligation, sequencing); 10 mM Tris-HCl pH 7.5, 50 mM NaCl, 1 mM DTT, 4% glycerol, room temperature, 30 min; GST-TFs on glutathione beads, 16-mer random dsDNA library, 0.1% formaldehyde crosslink after washing; high values mean tight binding
# Conditions in all cases: protein: recombinant; tags: N-terminal GST; dsDNA, one strand shown
# [1] = target: T1, FLI1 (Homo sapiens, UniProt Q01543 1-452)
# T1 sequence: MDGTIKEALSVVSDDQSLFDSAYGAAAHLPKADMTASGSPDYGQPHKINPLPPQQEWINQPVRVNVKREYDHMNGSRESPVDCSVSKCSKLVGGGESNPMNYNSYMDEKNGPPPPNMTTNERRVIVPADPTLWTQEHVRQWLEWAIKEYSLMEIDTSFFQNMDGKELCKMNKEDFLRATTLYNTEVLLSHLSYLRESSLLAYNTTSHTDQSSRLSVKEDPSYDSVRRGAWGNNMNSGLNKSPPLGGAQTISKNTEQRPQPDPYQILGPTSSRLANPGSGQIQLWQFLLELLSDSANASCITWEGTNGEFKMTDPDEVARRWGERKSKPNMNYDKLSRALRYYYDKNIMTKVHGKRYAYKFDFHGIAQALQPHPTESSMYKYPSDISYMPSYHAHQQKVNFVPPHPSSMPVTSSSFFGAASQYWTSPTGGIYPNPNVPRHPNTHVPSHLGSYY
# Outline: (§1)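 A tag-only sample was pooled with DNA-barcoded human transcription factors that had been expressed in yeast as GST fusions and captured on glutathione beads. The pools were incubated for 30 min at room temperature with 200 nmole of a random double-stranded 16-mer DNA library in Tris/NaCl/DTT/glycerol buffer, then washed, crosslinked with 0.1% formaldehyde, proximity-ligated (BsaI/T4 ligase, 1 h, 37 °C), PCR-amplified and sequenced on an Illumina NextSeq500. Binding signal is each hexamer's read frequency for a factor divided by its frequency for the tag-only sample.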
# [2] = target: T2, ELK1 (Homo sapiens, UniProt P19419 1-428)
# T2 sequence: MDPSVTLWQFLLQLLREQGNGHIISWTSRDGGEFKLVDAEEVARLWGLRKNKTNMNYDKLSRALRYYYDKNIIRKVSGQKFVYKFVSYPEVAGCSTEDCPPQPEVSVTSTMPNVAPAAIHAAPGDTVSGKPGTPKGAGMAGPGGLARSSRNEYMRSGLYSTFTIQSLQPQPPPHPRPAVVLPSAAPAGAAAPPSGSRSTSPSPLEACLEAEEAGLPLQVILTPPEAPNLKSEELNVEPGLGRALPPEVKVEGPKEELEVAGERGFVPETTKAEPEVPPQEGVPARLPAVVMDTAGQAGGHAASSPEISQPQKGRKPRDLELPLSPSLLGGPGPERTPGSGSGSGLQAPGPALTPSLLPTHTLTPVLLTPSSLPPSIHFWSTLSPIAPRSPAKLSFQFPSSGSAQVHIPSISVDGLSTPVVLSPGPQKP
# Outline: as §1
# [3] = target: T3, GABPA (Homo sapiens, UniProt Q06546 1-454)
# T3 sequence: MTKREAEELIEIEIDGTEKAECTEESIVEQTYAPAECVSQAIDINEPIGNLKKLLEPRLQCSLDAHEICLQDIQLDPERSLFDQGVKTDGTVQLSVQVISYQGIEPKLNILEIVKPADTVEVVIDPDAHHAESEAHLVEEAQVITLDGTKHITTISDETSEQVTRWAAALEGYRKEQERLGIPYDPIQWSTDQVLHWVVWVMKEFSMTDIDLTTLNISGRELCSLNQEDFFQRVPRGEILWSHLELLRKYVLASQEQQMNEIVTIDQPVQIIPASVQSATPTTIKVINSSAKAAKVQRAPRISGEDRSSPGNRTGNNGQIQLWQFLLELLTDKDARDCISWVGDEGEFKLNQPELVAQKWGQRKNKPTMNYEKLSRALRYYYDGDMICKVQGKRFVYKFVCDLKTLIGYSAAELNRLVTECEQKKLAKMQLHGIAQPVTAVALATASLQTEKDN
# Outline: as §1
# [4] = target: T4, ERG (Homo sapiens, UniProt P11308 1-479)
# T4 sequence: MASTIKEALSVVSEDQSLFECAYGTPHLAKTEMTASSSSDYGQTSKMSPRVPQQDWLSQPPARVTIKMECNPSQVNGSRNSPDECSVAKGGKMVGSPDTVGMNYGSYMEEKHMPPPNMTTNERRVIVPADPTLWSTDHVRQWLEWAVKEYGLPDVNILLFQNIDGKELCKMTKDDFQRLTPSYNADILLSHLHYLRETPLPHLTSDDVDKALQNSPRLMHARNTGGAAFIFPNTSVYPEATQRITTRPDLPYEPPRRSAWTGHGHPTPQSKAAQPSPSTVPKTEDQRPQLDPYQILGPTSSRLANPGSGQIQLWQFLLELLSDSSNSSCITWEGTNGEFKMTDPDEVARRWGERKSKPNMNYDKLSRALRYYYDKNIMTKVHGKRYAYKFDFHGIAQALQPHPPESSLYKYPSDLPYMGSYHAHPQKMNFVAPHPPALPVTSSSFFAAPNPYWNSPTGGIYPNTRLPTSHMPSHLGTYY
# Outline: as §1
# [5] = target: ELF1 (Homo sapiens, UniProt P32519 1-619)
# Outline: as §1
# [6] = target: T5, EHF (Homo sapiens, UniProt Q9NZC4 1-300)
# T5 sequence: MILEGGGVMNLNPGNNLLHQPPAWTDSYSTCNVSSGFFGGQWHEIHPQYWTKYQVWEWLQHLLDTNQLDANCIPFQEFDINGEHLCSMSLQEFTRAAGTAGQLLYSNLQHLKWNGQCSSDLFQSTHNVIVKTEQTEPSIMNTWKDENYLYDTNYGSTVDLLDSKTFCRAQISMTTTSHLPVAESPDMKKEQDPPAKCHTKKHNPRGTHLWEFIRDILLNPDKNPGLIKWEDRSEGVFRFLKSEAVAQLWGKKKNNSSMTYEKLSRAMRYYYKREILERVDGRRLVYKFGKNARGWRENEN
# Outline: as §1
# [7] = target: SPI1 (Homo sapiens, UniProt P17947 1-270)
# Outline: as §1
# [8] = target: SPIB (Homo sapiens, UniProt Q01892 1-262)
# Outline: as §1
# [9] = target: T6, ELK3 (Homo sapiens, UniProt P41970 1-407)
# T6 sequence: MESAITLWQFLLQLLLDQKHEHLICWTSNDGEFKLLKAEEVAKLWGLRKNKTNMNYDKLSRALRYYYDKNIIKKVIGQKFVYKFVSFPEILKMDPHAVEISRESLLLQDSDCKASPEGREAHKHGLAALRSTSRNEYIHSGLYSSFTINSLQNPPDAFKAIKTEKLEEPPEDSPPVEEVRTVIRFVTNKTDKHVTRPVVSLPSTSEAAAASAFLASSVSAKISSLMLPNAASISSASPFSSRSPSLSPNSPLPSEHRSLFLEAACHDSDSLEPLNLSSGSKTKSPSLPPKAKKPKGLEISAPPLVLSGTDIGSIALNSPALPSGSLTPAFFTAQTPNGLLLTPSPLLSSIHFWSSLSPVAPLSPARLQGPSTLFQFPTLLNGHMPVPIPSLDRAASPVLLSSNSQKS
# Outline: as §1
# Chain of ELF1 (P32519 whole entry): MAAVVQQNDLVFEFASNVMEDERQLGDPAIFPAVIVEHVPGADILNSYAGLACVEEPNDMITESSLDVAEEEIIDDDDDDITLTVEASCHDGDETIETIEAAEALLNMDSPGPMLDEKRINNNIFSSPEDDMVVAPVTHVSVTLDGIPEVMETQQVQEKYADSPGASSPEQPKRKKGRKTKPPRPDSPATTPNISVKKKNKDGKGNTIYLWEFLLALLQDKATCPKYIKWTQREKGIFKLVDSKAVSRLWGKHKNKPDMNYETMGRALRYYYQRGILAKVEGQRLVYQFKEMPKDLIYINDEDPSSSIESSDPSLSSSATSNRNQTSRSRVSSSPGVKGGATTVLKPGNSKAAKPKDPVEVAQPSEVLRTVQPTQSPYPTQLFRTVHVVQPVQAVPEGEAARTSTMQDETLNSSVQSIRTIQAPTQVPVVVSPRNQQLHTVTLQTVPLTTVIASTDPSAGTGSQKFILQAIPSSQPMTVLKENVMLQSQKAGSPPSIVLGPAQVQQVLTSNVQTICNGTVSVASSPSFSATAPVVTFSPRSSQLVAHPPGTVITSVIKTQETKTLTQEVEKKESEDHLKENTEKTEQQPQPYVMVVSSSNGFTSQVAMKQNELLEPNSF
# Chain of SPIB (Q01892 whole entry): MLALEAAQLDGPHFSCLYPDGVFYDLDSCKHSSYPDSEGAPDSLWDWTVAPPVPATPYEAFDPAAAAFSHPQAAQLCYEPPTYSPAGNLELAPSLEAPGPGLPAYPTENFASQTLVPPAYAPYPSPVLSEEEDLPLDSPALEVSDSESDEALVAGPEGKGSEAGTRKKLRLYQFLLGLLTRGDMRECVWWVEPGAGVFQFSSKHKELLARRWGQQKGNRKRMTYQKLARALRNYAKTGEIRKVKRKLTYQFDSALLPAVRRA
sequence,measurement,setting,value
TTGACA,binding signal,[1],"1.38 fold enrichment (6-mer frequency, TF over GST control)"
same,binding signal,[2],"1.37 fold enrichment (6-mer frequency, TF over GST control)"
same,binding signal,[3],"1.44 fold enrichment (6-mer frequency, TF over GST control)"
same,binding signal,[4],"1.34 fold enrichment (6-mer frequency, TF over GST control)"
same,binding signal,[5],"1.37 fold enrichment (6-mer frequency, TF over GST control)"
same,binding signal,[6],"1.29 fold enrichment (6-mer frequency, TF over GST control)"
same,binding signal,[7],"1.25 fold enrichment (6-mer frequency, TF over GST control)"
same,binding signal,[8],"1.28 fold enrichment (6-mer frequency, TF over GST control)"
same,binding signal,[9],"1.28 fold enrichment (6-mer frequency, TF over GST control)"

# Source: article PMC7862700, “An all-to-all approach to the identification of sequence-specific readers for epigenetic DNA modifications on cytosine”
